MCF10A rerep – DNA re-replication induction in MCF 10a cells. Potency, µM (titrated, usually from 46.1 µM), without a hit: at the top dose activity, positive = re-replication, actives largely listed as activators. 2.9% of 350,000 active. MCF 10A DNA re-replication, Hoechst nuclear intensity, 48 h; also: % of control where 0% means no effect; nearly all actives have a fitted effect of over 50% in size
KB-3-1 tox – kills parental KB-3-1 adenocarcinoma cells; 1.4% of 400,000 active; AID 1347075; KB-3-1 viability, CellTiter-Glo ATP luminescence, 72 h; Potency, µM (top dose mostly 46.1 µM), hits mostly cytotoxic; also: % is scaled to controls: 0 for no effect and ±100 for the full control effect; nearly all actives have a fitted effect of over 60% in size
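Cells are dispensed, compounds pinned in, plates held at 37 °C for 72 h, then CellTiter-Glo is added and luminescence read after 10 minutes. Cell line: parental KB-3-1 in phenol-red-free DMEM, 10% FBS.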
KB-V1 cytotox – kills drug-selected multidrug resistant KB-V1 cells. AID 1347076. 3.4% of 400,000 active. Potency, µM (series often up to 46.1 µM), actives largely listed as cytotoxic. KB-V1 MDR cells viability, CellTiter-Glo, 72 h; also: % is scaled to controls: 0 for no effect and ±100 for the full control effect; nearly all actives have a fitted effect of over 60% in size
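qHTS viability screen in drug-selected KB-V1 MDR cells: 72 h compound treatment at 37 degrees C, ATP luminescence end point.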
SW480 rerep – inducers of DNA re-replication in SW480 colon cancer cells; SW480 DNA re-replication, Hoechst DNA content imaging, 48 h; Potency, µM (titrated, usually from 46.1 µM), without a hit: top-dose re-replication activation, actives largely listed as activators; 1.8% of 340,000 active; AID 624297; also: % of control where 0% means no effect; nearly all actives have a fitted effect of over 55% in size
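250 cells/well; 23 nL cpd via pin tool; 48 hr, 37 C, 5% CO2; Hoechst 40 min; imager read of total nuclear intensity, ex 405/em 500-530 nm.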
ELG1 repair inh – blocks ELG1-dependent DNA repair in HEK293T cells; AID 504467; 2.3% of 330,000 active; Potency, µM (titrated, usually from 46.1 µM), for the others: at the highest dose activity change, negative = inhibition, most hits filed as inhibitors; HEK293T ELG1-luciferase reporter, luminescence, 16 h; DNA damage induced by 5-fluorouridine; also: % is scaled to controls: 0 for no effect and ±100 for the full control effect; nearly all actives have a fitted effect of over 55% in size
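Overnight (16 hr) co-exposure of 2,000 cells/well to 5-fluorouridine and compound at 37 °C preceded detection. Luciferase was quantified via ONE-Glo luminescence; loss of signal denotes inhibition.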
The depositor's hits bear a star; ! = not confirmed by another sample; [ ] = dose if it differs, or a comment. This is a sample that favours compounds with a hit; in the whole collection about 8.1% have one here. Calls follow the shape of the dose curve; as a rule, active = well fitted curve in the direction sought with a large enough effect; inconclusive = small, poorly fitted or top-dose-only effect, or another doubt; inactive = no such curve, though single readings can be large; an effect the other way counts as inactive or inconclusive. Potency is read from the fitted curve at half-maximal effect.

Screening CCNC(=O)COC(=O)Cc1ccc(Cl)cc1Cl returned MCF10A rerep 0%, KB-3-1 tox inactive, KB-V1 cytotox inactive, SW480 rerep 1% and ELG1 repair inh 15%.
`O=C(NCC1CCCO1)c1sc2ccccc2c1Cl` (centres undefined) gave MCF10A rerep -1%, KB-3-1 tox inactive, KB-V1 cytotox inconclusive, SW480 rerep -6% and ELG1 repair inh inconclusive.
Screening Cc1ccnc(NC(=O)c2ccc([N+](=O)[O-])o2)c1 returned MCF10A rerep 4.1µM*, KB-3-1 tox inconclusive, KB-V1 cytotox inactive, SW480 rerep 5.8µM* and ELG1 repair inh 15%.
Screening CN(C(=O)CSc1nc(N)cc(=O)[nH]1)C1CCCCC1 returned KB-3-1 tox inactive and KB-V1 cytotox inconclusive.
Screening COc1cccc(CN2CCCC(C(=O)Nc3ccc(-c4cscn4)cc3)C2)c1 (centres undefined) returned MCF10A rerep 1%, KB-3-1 tox inconclusive, KB-V1 cytotox 21µM*, SW480 rerep inconclusive and ELG1 repair inh inconclusive.
`C=CCNC(=S)NNc1nc2c(c(=O)[nH]1)C1(CCCCC1)Cc1ccccc1-2` gave MCF10A rerep 23µM*, KB-3-1 tox inactive, KB-V1 cytotox inconclusive, SW480 rerep inconclusive and ELG1 repair inh 6%.
`CSCCNCc1c(C(=O)N2CCOCC2)nc2c(C)cccn12` gave MCF10A rerep -4%, KB-3-1 tox inactive, KB-V1 cytotox inactive, SW480 rerep 4% and ELG1 repair inh 7%.
O=C(O)C1=C[C@@H](c2ccc(Br)cc2)C[C@@H](OCCCCO)O1 was read as MCF10A rerep -4%, KB-3-1 tox inconclusive, KB-V1 cytotox inactive and SW480 rerep -63%[9.22 µM].
Screening O=C(Nc1cc(Cl)ccc1N1CCOCC1)c1cccnc1 returned MCF10A rerep -2%, KB-3-1 tox inactive, KB-V1 cytotox inactive, SW480 rerep -3% and ELG1 repair inh 0%.
COc1ccc(C(=O)/C=C2\Sc3ccccc3N2C)cc1 was read as MCF10A rerep inconclusive, KB-3-1 tox inactive, KB-V1 cytotox inconclusive, SW480 rerep inconclusive and ELG1 repair inh inconclusive.
`CC(C)(C)C1=CC(O)(c2ccccc2)C=C(C(C)(C)C)C1=O` gave MCF10A rerep 5.2µM*, KB-3-1 tox inactive, KB-V1 cytotox inactive, SW480 rerep -1% and ELG1 repair inh 1%.
COc1ccc(C(=O)/C=C/c2ccc(N(C)C)cc2)c(OC)c1 was read as MCF10A rerep 16µM*, KB-3-1 tox inconclusive, KB-V1 cytotox inconclusive, SW480 rerep inconclusive and ELG1 repair inh 13%.
`CCn1c(C)c(CS(=O)(=O)c2ccccc2)[nH]c1=O` gave MCF10A rerep 7.3µM*, KB-3-1 tox inactive, KB-V1 cytotox inactive, SW480 rerep 8.2µM* and ELG1 repair inh 5%.
O=C(c1cc(COc2ccc3ncccc3c2)on1)N1CCC(O)CC1 was read as MCF10A rerep -2%, KB-3-1 tox inconclusive, KB-V1 cytotox inactive, SW480 rerep -6% and ELG1 repair inh inconclusive.
`CN1OC[C@@H]2CN(C(=O)C(C)(C)C)[C@H](c3cccc(Br)c3)C[C@@H]21` gave MCF10A rerep -7%, KB-3-1 tox inactive, KB-V1 cytotox inactive and SW480 rerep -14%[9.22 µM].
Cc1ccc2oc(=O)c3cnn(CC(=O)N4CCc5ccccc5C4)c3c2c1 was read as MCF10A rerep 22%, KB-3-1 tox inactive, KB-V1 cytotox inactive, SW480 rerep -8% and ELG1 repair inh -4%.
Cc1ccc2nc(N/N=C/c3ccco3)cc(C)c2c1 was read as MCF10A rerep 16µM*, KB-3-1 tox inactive, KB-V1 cytotox inconclusive, SW480 rerep inconclusive and ELG1 repair inh inconclusive.
Screening Cc1ccc(N=Cc2nc(-c3ccc(C)cc3)oc2O)cc1 returned MCF10A rerep 6.5µM*, KB-3-1 tox inactive, KB-V1 cytotox inactive, SW480 rerep inconclusive and ELG1 repair inh 9%.
For Cc1cccc2cc(C#N)c(NCCNS(=O)(=O)c3ccccc3)nc12 the results were MCF10A rerep 21µM*, KB-3-1 tox inactive, KB-V1 cytotox inconclusive, SW480 rerep inconclusive and ELG1 repair inh 2%.
`Cc1ccc(SCCC(=O)N/N=C/c2ccccc2O)cc1` gave MCF10A rerep 3%, KB-3-1 tox inconclusive, KB-V1 cytotox inconclusive, SW480 rerep inconclusive and ELG1 repair inh -11%.
For COc1cccc(Cn2cnc(-c3ccccc3OC)c2-c2cccnc2)c1 the results were KB-3-1 tox inactive and KB-V1 cytotox inactive.
Cc1ccc(/C=N\NC(=O)c2ccc(Cn3cc(Br)c([N+](=O)[O-])n3)o2)o1 was read as MCF10A rerep -4%, KB-3-1 tox inconclusive, KB-V1 cytotox inactive, SW480 rerep -17% and ELG1 repair inh 0%.
For COc1ccc(C)cc1NC(=O)c1ccccc1NS(=O)(=O)c1ccc(Cl)s1 the results were MCF10A rerep 21µM*, KB-3-1 tox 5.2µM*, KB-V1 cytotox 3.3µM*, SW480 rerep -20% and ELG1 repair inh inconclusive.
O=C(N/N=C/c1cccnc1)c1cc(-c2ccccc2)nc2ccccc12 was read as MCF10A rerep 15%, KB-3-1 tox inactive, KB-V1 cytotox inactive, SW480 rerep -2% and ELG1 repair inh inconclusive.
For Cc1cc(/C=C2\SC(=Nc3ccccc3)NC2=O)c(C)n1-c1ccc(S(N)(=O)=O)cc1 the results were MCF10A rerep 17%, KB-3-1 tox 4.1µM*, KB-V1 cytotox inconclusive, SW480 rerep 7.3µM* and ELG1 repair inh 11µM*.
COc1ccc(N2CCN(C(=O)CSc3nc4nc(C)cc(C)n4n3)CC2)cc1 was read as MCF10A rerep -4%, KB-3-1 tox inactive, KB-V1 cytotox 21µM*, SW480 rerep -5% and ELG1 repair inh 0%.
`CCCCCCCC/C=C\CCCCCCCC(=O)O` gave MCF10A rerep 30µM*!, KB-3-1 tox inactive, KB-V1 cytotox inactive, SW480 rerep 3% and ELG1 repair inh inconclusive.
`CC(=O)/C(C#N)=C1\NC(=O)C(Cc2ccccc2C)S1` (centres undefined) gave MCF10A rerep -8%, KB-3-1 tox inconclusive, KB-V1 cytotox 5.8µM*, SW480 rerep 4% and ELG1 repair inh 0%.

Source: PubChem BioAssay
